Experiment in all cases: PBM binding z-score (relative to random genomic background probes); higher = stronger binding; sequences stand for … in GC…GCGATTGACAGCGTAGAATGAAGG
The subject of test [1] is FXR:RXRa (NR concentration 270 nM, RXRa partner concentration 90 nM). In outline:
(§1)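 Ligand-free nuclear receptor dimers were applied to custom Agilent 4×180K protein-binding microarrays whose double-stranded probes carried direct-repeat seeds, single-nucleotide variants, half-site ablations and random human genomic background sequences in 34-nt variable regions. Incubation lasted 1 h. Binding z-scores were computed against the random background probes from regression-normalized fluorescence.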

Test [2] relates to LXRa:RXRa (NR concentration 270 nM, RXRa partner concentration 90 nM). In short, it runs like this: as §1
In test [3] the test system is LXRa homodimer (NR concentration 270 nM). In short, it runs like this:
as §1

The subject of test [4] is LXRb:RXRa (NR concentration 270 nM, RXRa partner concentration 90 nM). In short, it runs like this: as §1
Test [5] has as its system LXRb homodimer (NR concentration 270 nM). In outline:
as §1

Test [6] concerns PPARa:RXRa (NR concentration 270 nM, RXRa partner concentration 90 nM). In short, it runs like this:
as §1

For test [7], the system named is PPARg:RXRa (NR concentration 180 nM, RXRa partner concentration 90 nM). In short, it runs like this: as §1
Test [8] concerns PPARg:RXRa 270nM:90nM, anti-RXR (NR concentration 270 nM, RXRa partner concentration 90 nM). In outline: as §1
The subject of test [9] is PPARg:RXRa 30nM:10nM, anti-RXR (NR concentration 30 nM, RXRa partner concentration 10 nM). In short, it runs like this: as §1
Test [10] deals with PPARg:RXRa 90nM:30nM, anti-RXR (NR concentration 90 nM, RXRa partner concentration 30 nM). In short, it runs like this:
as §1

In test [11] the test system is PPARg:RXRa DBDmut IVT, anti-RXR (DBD mutation: RXRa K156A/R161A, NR concentration 270 nM, RXRa partner concentration 90 nM). In outline:
as §1

The subject of test [12] is PPARg:RXRa IVT, anti-PPARg (NR concentration 270 nM, RXRa partner concentration 90 nM). In short, it runs like this: as §1
The subject of test [13] is PPARg DBDmut:RXRa IVT, anti-PPARg (DBD mutation: PPARg1 K132A/R137A, NR concentration 270 nM, RXRa partner concentration 90 nM). In outline: as §1
Test [14] concerns PPARg DBDmut IVT, anti-PPARg (DBD mutation: PPARg1 K132A/R137A, NR concentration 270 nM). In short, it runs like this: as §1
The test system of test [15] is PPARg homodimer (NR concentration 180 nM). In outline: as §1
Test [16] relates to PXR:RXRa (NR concentration 270 nM, RXRa partner concentration 90 nM). In outline:
as §1

The subject of test [17] is PXR homodimer (NR concentration 270 nM). In outline:
as §1

Test [18] deals with RARa:RXR (NR concentration 270 nM, RXRa partner concentration 90 nM). In outline:
as §1

Test [19] deals with RARa homodimer (NR concentration 270 nM). In outline: as §1
The subject of test [20] is RARb:RXRa (NR concentration 270 nM, RXRa partner concentration 90 nM). In short, it runs like this:
as §1

Regarding CCTACTGGGCCATCCAGAGGTCATTGATCATATG, the PBM binding z-score in test [1] is 2.46; in [2], 4.37; in test [3], 6.73; in test [4], 3.84; in test [5] it was 0.613; in test [6] it was 4.07. Also, the PBM binding z-score in test [7] was 2.72; in test [8] it was 3.35; in test [9], 0.809; in test [10], 2.2; in test [11], 4.14; in test [12] it was 4.6. In addition, the PBM binding z-score was found to be 0.419 in test [13]; 0.464 in test [14]; 2.88 in [15]; 5.05 in [16]; 2.23 in test [17]; 4.9 in [18]. Also, the PBM binding z-score was found to be 0.594 in [19] and 3.21 in [20].
For the sequence TGTCAAAGTTAAAAGGTAACGTAAGTATCCACAC, the PBM binding z-score in test [1] was 0.429; in [2], 0.482; in [3], -0.245; in [4] it was 0.823; in [5], -0.178; in test [6], 2.09. The PBM binding z-score is 2.26 in [7]; 3.15 in test [8]; 1.03 in test [9]; 2.13 in test [10]; -0.253 in [11]; 2.08 in test [12]. Moreover, the PBM binding z-score worked out at 1.24 in [13]; 0.84 in test [14]; 0.261 in [15]; 0.715 in [16]; 0.361 in test [17]; 1.23 in test [18]. For the same sequence, the values for the PBM binding z-score in [19] and in test [20] were 0.69 and 1.33, respectively.
Consider ATCTGTAGGTAAAGTTCAGTGAAAGATCGATAGA, for which the PBM binding z-score came to 0.691 in test [1]; 1.44 in test [2]; 1.19 in test [3]; 1.01 in test [4]; 0.396 in test [5]; 2.28 in test [6]. Moreover, the PBM binding z-score in test [7] stood at 3.37; in test [8] it was 4.2; in [9], 2.41; in [10] it was 3.78; in test [11] it was 1.48; in test [12] it was 2.2. The PBM binding z-score came to 1.04 in test [13]; 0.902 in test [14]; 1.06 in test [15]; 1.41 in test [16]; 1.84 in test [17]; 0.99 in [18]. Further, the PBM binding z-score in test [19] is 0.559; in test [20], 2.53.
With ACGAGCAGGCCAAGGGTCACTCAAGATTAGTCCG, the PBM binding z-score in test [1] was 2.54; in [2], 2.98; in test [3], 0.215; in test [4], 2.7; in test [5], -0.627; in test [6], 4.15. For the same sequence, the PBM binding z-score in [7] was 5.95; in test [8], 6.33; in [9] it was 3.74; in test [10] it was 5.66; in test [11], 0.294; in test [12], 2.7. The PBM binding z-score was -0.273 in test [13]; -0.61 in [14]; 1.76 in [15]; 3.15 in test [16]; -0.226 in test [17]; 4.01 in test [18]. Further, the PBM binding z-score in test [19] was 0.319; in test [20] it was 3.69.
TTACCGAGGTGAGCTGAGGTCGTTGATCCAACTC: the PBM binding z-score in test [1] was 1.71; in [2] it was 1.73; in test [3] it was -0.575; in [4] it was 1.16; in test [5], -0.881; in test [6], 2.03. Besides, the PBM binding z-score in test [7] was 0.345; in test [8], 0.915; in test [9], -0.318; in [10], 0.221; in [11], 1.35; in test [12], 2.15. For the same sequence, the PBM binding z-score was 0.433 in [13]; -0.145 in test [14]; -0.159 in test [15]; 5.27 in [16]; 0.0419 in test [17]; 2.36 in test [18]. Besides, the PBM binding z-score is -0.912 in [19] and 1.76 in test [20].
Take TCTCGGAGGACACGAAAGGTCAGGGCTCGACATC: the PBM binding z-score is 3.31 in test [1]; 3.84 in test [2]; 3.08 in test [3]; 3.5 in test [4]; 0.0689 in test [5]; 3.95 in test [6]. The PBM binding z-score in test [7] is 1.6; in test [8] it was 2.91; in test [9] it was 2.57; in test [10] it was 2.76; in [11], 1.91; in test [12], 1.97. Also, the PBM binding z-score is 0.171 in test [13]; -0.651 in test [14]; 2.95 in test [15]; 4.44 in test [16]; 0.147 in test [17]; 4.93 in [18]. For the same sequence, the results for the PBM binding z-score in test [19] and in test [20] were 0.454 and 4.4, respectively.
For TCGGGTAGGTTAGGGGCATTCAGAATGGCGTCGA, the PBM binding z-score was determined as 1.49 in test [1]; 1.32 in test [2]; 0.575 in test [3]; 2.21 in test [4]; 1.8 in test [5]; 1.85 in [6]. For the same sequence, the PBM binding z-score in test [7] worked out at 0.499; in [8], 1.7; in [9] it was 1.98; in [10] it was 1.74; in test [11], 1.55; in test [12], 1.36. In addition, the PBM binding z-score in test [13] turned out to be 0.266; in test [14], 0.468; in test [15], 1.38; in [16], 1.67; in test [17] it was 1.27; in test [18], 1.32. In addition, the PBM binding z-score was 0.423 in test [19] and 1.74 in test [20].

(Values after the supplement of paper PMC6555819.)
